For 40 molecules, growth results are on record in PubChem BioAssay (NCI).

This is part of a sample that, as a whole, favours compounds with a hit. Of some 83,000 tested, about 20% had one in any assay.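 Testing used 96-well plates and a 48-hour single-concentration exposure. Example: -40 means 40% of the starting cells died.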 The source made the active and inactive calls.

This experiment deals with NCI/ADR-RES ovarian. Description: NCI-60 one-dose screen, 48 h (100 = growth as untreated, 0 = no growth, -100 = all killed). To be noted: 10 µM unless noted. On the procedure: Growth inhibition of the NCI/ADR-RES human […] tumor cell line is measured as a screen for anti-cancer activity. Cells are grown in 96 well plates and exposed to the test compound for 48 hours. Compounds are tested at a single concentration, which is 10^-5 M for most compounds. The reported endpoint is percent growth (GI% or GIPRCNT), where numbers from 0 - 100% represent growth inhibition, and numbers from -100% - 0 represent cell death. For example, a value of 40 represents 60% growth inhibition. A value of 0 means no net growth occurred over the course of the experiment. A value of -40 indicates 40% of cells at the beginning of the experiment died by the end of the experiment. A value of -100 means all cells are dead at the end of the experiment.
NCI-60 Human Tumor Cell Lines Screen was performed using the standard one-dose NCI protocol, which is described in more detail at https://dtp.cancer.gov/discovery_development/nci-60/default.htm.
Compounds with GIPRCNT values below 10 were considered active. Activity score was based on GIPRCNT using the following formula: […]
Score is 0 for GIPRCNT values of 100 or above, 50 for GIPRCNT values of 0, and 100 for GIPRCNT values of -100.
`Cn1cc(-c2cc3nc(-c4cn(C)c5ncccc45)cc(N)n3n2)c2ccccc21`: the growth was 31.2% (inactive). For `COc1ccc(C2(SCCNCc3cc(N(C)C)ccn3)c3ccccc3C=Cc3ccccc32)cc1`, the growth was -47.9% (active). With `CC(C)c1ccc2c(N)c(C(=O)Nc3ccc(C(F)(F)F)cn3)sc2n1`, the growth is 25% (inactive). For `CC(C)Sc1nc(NCCc2c[nH]c3ccccc23)c(C#N)c(-c2ccccc2)n1`, the growth is 15.1% (inactive). With `Cc1ccc2c(N)c(C(=O)Nc3ccc(OC(F)(F)F)cc3)sc2n1` the figure was 52.4% (inactive).

Take `CN1CCN(/C(=N\c2sc(-c3ccccc3)nc2-c2ccccc2)c2ccccc2)CC1`: the growth was 90.4% (inactive). With `COc1ccc(C(SCCNCc2cc(N(C)C)ccn2)(c2ccccc2)c2ccccc2)cc1` the figure was -46.1% (active). With `COc1cc(-c2cc(-c3cccc(OCC(=O)O)c3)[nH]c(=O)c2C#N)cc(OC)c1OC` the figure was 104% (inactive); with `CSc1ccccc1NC(=O)c1ccc2nnn(/C(C#N)=C/c3ccccn3)c2c1`, -44.2% (active).

For `COCOc1cc2oc(C(=O)N[C@@H](Cc3ccccc3)C(O)C(=O)NCc3ccccc3)c(C)c(=O)c2cc1OCOC` (stereo not given in full), the growth is 98.5% (inactive). With `COc1cc(OC)c2c3nc4cc(C)c(C)cc4nc3n(CCN(C)C)c2c1` the figure was 3.26% (active). Regarding `Cn1cc(-c2cc3nc(-c4c[nH]c5ccc(Cl)cc45)cc(N)n3n2)c2ccccc21`, the growth is -29.7% (active). For the molecule `Clc1ccc(-c2ccc(OCCCN3CCN(c4ccncc4)CC3)cc2)cc1`, the growth is 49.7% (inactive). With `COc1cc(C2CC(c3cc(OC)c(OC)c(OC)c3)=NN2C(C)=O)ccc1OCc1ccccc1` (stereo not given) the figure was 38.4% (inactive). For `CCOC(=O)/C=C/c1cccc2c1C(=O)NC(C)(c1cc3cc(Cl)ccc3oc1=O)N2` (stereo not given) the value was 22.7% (inactive); for `COc1ccc([C@H](C)Nc2nc(Cl)nc3ccccc23)cc1`, 21.5% (inactive); for `C/C(=N\N=C\c1cc([N+](=O)[O-])ccc1Cl)c1ccc2c(c1)Nc1ccccc1S2`, 55% (inactive). For `O=C(CCN1C(=O)/C(=C/c2ccc(F)cc2)SC1=S)N1CCOCC1`, the growth is 78.2% (inactive). With `COC(=O)/C=C/c1cccc2c1C(=O)NC(C)(c1cc3ccccc3oc1=O)N2` (stereo not given) the figure was 80.1% (inactive). Take `CC(=O)Nc1cccc(-c2nc3cc(-c4ccc(O)cc4)ccc3n2C)c1`: the growth is 65.2% (inactive). `CCOc1ccc(C(=O)NC(=S)Nc2ccc(S(N)(=O)=O)cc2)cc1`: the growth is 102% [100 µM] (inactive). For `S=c1c2ccccc2nc2n1CCc1c-2[nH]c2ccccc12` the value was 49.6% (inactive); for `C=C1CC[C@@H]2[C@]3(C)COC(c4cn[nH]c4-c4ccccc4)O[C@@H]3CC[C@@]2(C)[C@@H]1C/C=C1/C(=O)OCC1O` (stereo not given in full), 37.8% (inactive).

Turning to `CN1C(=O)/C(=C/c2ccc(C(=O)Nc3ncc(Cc4ccc(Cl)cc4Cl)s3)cc2)SC1=S`, the growth was -11.8% (active). On to `O=C(NNc1ccccc1)n1c(=O)c2ccccc2c(=O)n1-c1ccccc1`, for which the growth was 98.3% (inactive).

Take `O=C(c1ccc(Cl)cc1)c1ccc(OCCCN2CCN(c3ccncc3)CC2)cc1`: the growth is 50% (inactive).

As for `CC1(C)CC[C@]2(C(=O)O)CC[C@]3(C)C(=CCC4[C@@]5(C)C[C@@H](O)[C@@H]6OC(c7ccco7)OC[C@@]6(C)C5CC[C@]43C)C2C1` (stereo not given in full), the growth was 35.6% (inactive). On to `O=C(NN1C(=O)/C(=C/C=C/c2ccc([N+](=O)[O-])o2)SC1=S)c1ccc(Cl)cc1`, for which the growth is -42.6% (active). With `COc1ccc(-c2nnc3ccc(N/N=C/c4ccc(C)cc4)nn23)cc1` the figure was 25.8% (inactive); with `COc1ccc(C(=O)/C=C/c2ccc(Oc3nc(Nc4ccc(F)cc4)nc(N(C)C)n3)c(OC)c2)cc1`, 40% (inactive). Take `Cc1cnc(C(=O)NNc2nc3cc(F)ccc3n3c(C(=O)N4CC5CC(C4)N5)ccc23)cn1`: the growth is 67% (inactive). With `COc1cc(OC)cc(-c2cc3ccc(N(C)C)cc3c(=O)[nH]2)c1`, the growth is 0.753% (active). `COc1ccc(C(=O)/C=C/c2ccc(OCc3ccccc3)c(OC)c2)cc1OC`: the growth is 19.7% (inactive). As for `CNC(=O)c1cc(Oc2ccc3nc(NC(=O)Nc4cccc(OC(F)(F)F)c4)sc3c2)ccn1`, the growth was -2.64% (active). For `Cc1sc(C(NC(=O)OCCn2c([N+](=O)[O-])cnc2C)C(F)(F)Cl)nc1-c1ccc(OC(F)(F)F)cc1` (stereo not given) the value was -78.6% (active); for `COc1ccc2[nH]c(O)c(N=NC(=O)COc3ccc(NC(=O)Nc4ccccc4)cc3)c2c1`, 110% (inactive). Regarding `N/C(=N\c1nc2ccccc2s1)NC(=O)Nc1ccccc1Br`, the growth was -57.1% (active).

For the molecule `COc1cc2c(c(OC)c1OC)C(=O)CC(c1cccc(NC(=O)c3cc(NC(=O)[C@H](CO)NC(=O)OC(C)(C)C)ccc3Cl)c1)O2` (stereo not given in full), the growth was 76.4% (inactive). With `COc1cc2c(c(OC)c1OC)C(=O)CC(c1cccc(NC(=O)c3cccc([N+](=O)[O-])c3)c1)O2` (stereo not given) the figure was 14.5% (inactive); with `O=C(Cn1nc(-c2ccccc2)ccc1=O)N/N=C/c1ccc(N2CCOCC2)cc1`, 95.5% (inactive).
